GRP78 ERSR act: ER stress response induction in glioma; U87-MG GRP78 promoter luciferase reporter, 16 h; 420,000 compounds, 0.02% hits; Potency, µM, without a hit: top-dose activation, usual class: activators; also: series mostly up to about 76 µM; % of control where 0% means no effect; nearly all actives have a fitted effect of over 35% in size
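Stably transfected U87-MG human glioma cells carrying a GRP78-based luminescent sensor were seeded at 1000 cells/well, pin-dosed with compounds and incubated 16 h. Luciferase reagent was then added, and end-point luminescence was read after 10 min at room temperature.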
G9a block: inhibitors of human histone lysine methyltransferase G9a; 350,000 compounds, 8.8% hits; AID 504332; Q96KQ7; Potency, µM (highest dose often 102 µM), for the others: top-dose activity, negative = inhibition, most hits filed as inhibitors; G9a H3K9 monomethylation, AlphaScreen, 2 h; also: % is scaled to controls: 0 for no effect and ±100 for the full control effect; nearly all actives have a fitted effect of over 75% in size
Target sequence (Q96KQ7 913-1193 limits assumed): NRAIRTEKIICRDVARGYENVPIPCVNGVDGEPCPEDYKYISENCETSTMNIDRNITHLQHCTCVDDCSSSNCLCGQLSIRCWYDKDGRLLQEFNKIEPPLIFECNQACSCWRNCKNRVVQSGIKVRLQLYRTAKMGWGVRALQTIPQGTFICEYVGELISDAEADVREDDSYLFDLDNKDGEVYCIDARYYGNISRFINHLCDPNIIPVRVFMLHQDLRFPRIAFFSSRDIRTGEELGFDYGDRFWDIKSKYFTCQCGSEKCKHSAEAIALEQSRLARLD
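AlphaScreen detection with an anti-monomethyl H3K9 antibody quantified product after a 2 h room-temperature reaction containing 500 nM biotinylated H3K9 peptide, 20 µM SAM and 20 nM enzyme, which had been preincubated 15 min with compound.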
Sfp inh: Sfp phosphopantetheinyl transferase inhibition; Q9F4F7; Biochemical Sfp PPTase activity, qHTS; Potency, µM, for the others: largest response in the series, negative = inhibition, most hits filed as inhibitors; 310,000 compounds, 3.5% hits; AID 1490;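 also: the enzyme is Sfp with the accession as filed and its product quenches rhodamine fluorescence; 0% = enzyme reaction without inhibitor and -100% = no enzyme wells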
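With Hepes-Na pH 7.6 buffer containing 10 mM MgCl2, Sfp (15 nM) modified BHQ-2-YbbR (12.5 uM) using rhodamine-CoA (5 uM). Two reads 30 minutes apart at 525/598 nm yielded each well's rate.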
ALOX12 inh: blocks human arachidonate 12S-lipoxygenase. purified 12hLO, xylenol orange hydroperoxide absorbance. P18054. Potency, µM (highest dose often 108 µM), inactives show at the top dose activity change, negative = inhibition, most hits filed as inhibitors. AID 1671190. 580,000 compounds, 1.1% hits; also: % is scaled to controls: 0 for no effect and ±100 for the full control effect
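Purified human 12hLO at 150 nM in 25 mM Hepes, 0.01% Triton X-100, pH 7.0, preincubated 15 min at room temperature with compound. Reaction started with 40 uM arachidonic acid, 30 min at room temperature. Hydroperoxide measured by Fe-xylenol orange, 573/405 nm absorbance ratio.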
VDR inh: blocks the human vitamin D receptor; VDR-SRC2-3 peptide fluorescence polarization, 2 h; Potency, µM, for inactives: max response, negative = inhibition, usual class: inhibitors; 400,000 compounds, 0.93% hits; also: % is scaled to controls: 0 for no effect and ±100 for the full control effect
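Measured by FP: displacement of SRC2-3 coactivator peptide from VDR by library compounds, following a two-hour ambient incubation.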
The depositor's hits bear a star; ? = inconclusive; . = not tested or not shown; [ ] = another dose, or the depositor's remark. Shown is part of a subset that was picked to be rich in hits. Calls follow the shape of the dose curve; as a rule, active = well fitted curve in the direction sought with a large enough effect; inconclusive = small, poorly fitted or top-dose-only effect, or another doubt; inactive = no such curve, though single readings can be large; an effect the other way counts as inactive or inconclusive. Potency is read from the fitted curve at half-maximal effect.

SMILES | GRP78 ERSR act | G9a block | Sfp inh | ALOX12 inh | VDR inh
CCOc1ccc(/C=N/n2cc(-c3ccccc3)[nH]c2=S)cc1 | 0.2% | ? | 5.9% | ? | -16.7%
COc1ccc(Nc2nc(C(=O)OCC(=O)c3ccccc3)cs2)cc1 | . | . | . | -7.4% | .
O=C(Nc1ccc(Oc2ccccc2)cc1)c1cc(=O)[nH]c2ccccc12 | . | . | . | -6.0% | .
COCCNC(=O)c1ccc2c(c1)OCCN(c1cccc(OC(F)(F)F)c1)C2 | . | . | . | 10.1%[176 µM] | .
O=C(O)Cn1c(-c2cscn2)nc2ccccc21 | -2.6% | 44.7µM* | -14.2% | ? | -16.1%
Cc1ccc(-c2csc(CCn3nc(C)c4c(C(F)(F)F)cc(=O)[nH]c43)n2)cc1 | . | . | . | 10µM* | .
CC(NC(=O)c1ccccc1I)C1CC2CCC1C2 (centres undefined) | . | . | . | -7.7% | .
CC1CCCN(C(=O)CSc2nnc(-c3cccs3)n2N)C1 (centres undefined) | . | . | . | -5.1% | .
O=C(CCCCC(=O)Sc1ccccc1)Sc1ccccc1 | -4.4% | . | . | 0.5% | 79.4µM*
CCCOC(=O)c1ccc(Oc2coc3cc(OC(=O)c4ccc5c(c4)OCO5)ccc3c2=O)cc1 | . | . | . | 27.2% | .
CN(C)c1ccc(C(CNC(=O)c2ccccc2Cl)N2CCc3ccccc32)cc1 (centres undefined) | -2.7% | 14.1µM* | . | -25.8% | 5.2%
CN(CC(=O)Nc1ccc(N2CCOCC2)cc1)C(=O)c1cc(F)c(F)cc1Cl | -0.8% | 7.8%[0.501 µM] | . | -19.5% | -4.0%
CCC(=O)Nc1c2c(nn1-c1ccc(C)cc1C)CSC2 | -4.6% | 50.1µM* | ? | -2.0% | 10.3%
Cn1c(CCN2CCOCC2)nc2cc(NC(=O)COc3ccc(Cl)cc3)ccc21 | -2.0% | -11.1% | 4.1% | 10.8% | -1.6%
CC(=O)c1c(C)[nH]c(C(=O)Cn2nnc(-c3ccc(C(C)C)cc3)n2)c1C | . | . | . | 15.8µM* | .
CCCC(=O)Nc1ccc(C(=O)NNC(=S)NC(=O)c2cccs2)cc1 | 0.7% | 5.5%[0.0925 µM] | 7.3% | -10.4% | 14.8%
COC(=O)C/C=C\[C@@H](C)[C@@H](/C=N\OCC[C@@H]1C=C[C@H](OC(C)=O)[C@H](COC(C)=O)O1)OC | -2.3% | . | 1µM* | . | .
COc1cc(CNc2ccc(N3CCN(C(C)=O)CC3)cc2)ccc1OCc1ccc(F)cc1 | -1.5% | 3.98µM* | -23.7% | ? | 12.6%
CCn1c2ccccc2c2cc(NC(=O)c3ccccc3[N+](=O)[O-])ccc21 | 0.4% | 7.94µM* | 14.5% | 20.7% | -11.0%
O=C(Oc1ccccc1C(=S)N1CCOCC1)c1cccc([N+](=O)[O-])c1 | -4.0% | 79.4µM* | 6.2% | -24.1% | -21.9%
Cc1cc(C)c2c(CC(=O)N(Cc3ccc(Cl)cc3)Cc3ccco3)coc2c1 | . | -15.8%[59 µM] | . | ? | 20.3%
NS(=O)(=O)c1ccc(NNC(=O)c2cccs2)cc1 | 1.8% | 10µM* | ? | -1.4% | 39.8%
O=S(=O)(c1ccc(Cl)cc1)c1nc(-c2ccccc2F)oc1NCCCN1CCOCC1 | -5.5% | 79.4µM* | -14.1% | 0.0% | 3.3%
COc1ccccc1-c1c(C)nn2c(C(F)(F)F)cc(-c3ccccc3)nc12 | -1.9% | 8.91µM* | . | 0.0% | -7.2%
Cc1ccc(-n2nc3c(c2NC(=O)c2ccco2)CS(=O)C3)c(C)c1 (centres undefined) | -0.7% | 14.1µM* | . | ? | -20.7%
O=C(NCc1cccnc1)c1ccc([N+](=O)[O-])o1 | ? | 8.8% | -2.0% | -14.3% | -10.7%
COc1ccc(C2=NN(c3nc4ccccc4s3)C(=O)/C2=C\N(C)C)cc1 | -3.6% | 9.1%[59 µM] | -5.9% | 22.4µM* | -11.6%
O=C1N(Cc2cccnc2)C[C@@H]2C[C@@H](c3cccc(OCc4ccccc4)c3)N3CCC[C@@]123 | -1.1% | . | 4.7% | -5.9% | 3.0%

Assay outcomes as filed in PubChem BioAssay.
